The list is not random: actives were taken first. Their share in the collection is about 8.9%.
DRD3 agonist – qHTS of D3 Dopamine Receptor Agonist: qHTS; max activation, %; D(3) dopamine receptor (Homo sapiens), P35462; AID 652048, 2013; 410,000 compounds, 0.58% hits; D3R DiscoveRx beta-arrestin cells, luminescence, 90 min; in the data active means max activation above about 30%; further: 0% is about no effect
Target sequence (P35462 whole entry, looked up): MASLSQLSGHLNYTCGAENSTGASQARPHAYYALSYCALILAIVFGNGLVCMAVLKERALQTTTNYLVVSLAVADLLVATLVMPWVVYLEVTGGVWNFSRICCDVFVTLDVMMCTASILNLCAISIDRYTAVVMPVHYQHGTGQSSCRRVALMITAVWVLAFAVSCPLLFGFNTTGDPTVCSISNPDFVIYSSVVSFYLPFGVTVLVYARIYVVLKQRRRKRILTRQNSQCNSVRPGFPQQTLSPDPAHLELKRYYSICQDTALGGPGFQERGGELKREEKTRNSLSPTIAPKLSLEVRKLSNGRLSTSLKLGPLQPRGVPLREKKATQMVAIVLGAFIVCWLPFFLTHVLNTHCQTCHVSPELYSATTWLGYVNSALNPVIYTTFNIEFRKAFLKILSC
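Agonist mode: compounds and dopamine controls were applied to plated cells for 90 min at 37 degrees C after an overnight attachment at 1500 cells/well. Luminescent read-out followed 30 - 60 minutes at room temperature with DiscoveRx detection reagent.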
MCF10A rerep – A quantitative high throughput screen for small molecules that induce DNA re-replication in MCF 10a normal breast cells; MCF 10A DNA re-replication, Hoechst nuclear intensity, 48 h; AID 624296, 2012; Potency, µM (titrated, usually from 46.1 µM), for the others: at the highest dose activity, positive = re-replication, most hits filed as activators; 350,000 compounds, 2.9% hits; further: potency means the concentration at half of the fitted maximal effect; % of control where 0% means no effect; nearly all actives have a fitted effect of over 50% in size
SW480 rereplic – A quantitative high throughput screen for small molecules that induce DNA re-replication in SW480 colon adenocarcinoma cells | SW480 DNA re-replication, Hoechst DNA content imaging, 48 h | 340,000 compounds, 1.8% hits | Potency, µM (doses to about 46.1 µM), without a hit: at the top dose re-replication activation, actives largely listed as activators; further: potency means the concentration at half of the fitted maximal effect; % of control where 0% means no effect; nearly all actives have a fitted effect of over 55% in size
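Image-based DNA-content assay: after two days of treatment, nuclei were labelled with the DNA dye Hoechst and imaged, and hits were compounds raising the count of nuclei showing high fluorescence intensity.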
KB-V1 MDR tox – qHTS assay for MDR1-selective chemotherapeutics: Primary screen using the drug-selected MDR subline cells KB-V1; KB-V1 MDR cells viability, CellTiter-Glo, 72 h; 400,000 compounds, 3.4% hits; Potency, µM (doses to about 46.1 µM), actives largely listed as cytotoxic; further: potency means the concentration at half of the fitted maximal effect; on the % scale 0 is the no-effect control and ±100 the full control effect; nearly all actives have a fitted effect of over 60% in size
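In this primary screen, KB-V1 cells overexpressing P-gp are incubated with library compounds (lowest to highest concentration) for 72 h at 37 degrees C before a luminescent ATP viability read.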
D3 antag – qHTS of D3 Dopamine Receptor Antagonist: qHTS; AID 652054, 2013; D3R cells, DiscoveRx beta-arrestin luminescence, antagonist mode; hits give low values; max response, negative = inhibition, %; D(3) dopamine receptor (Homo sapiens), P35462; 360,000 compounds, 2.5% hits; in the data active means max response below about -50%; inconclusive means no clear call, values can overlap the other calls; further: on the % scale 0 is the no-effect control and ±100 the full control effect
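Cells expressing the human receptor were seeded at 1500 cells/well, incubated overnight at 37 degrees C in 5% CO2, then exposed to library compounds with dopamine controls for 90 minutes at 37 degrees C before luminescent detection.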
KB-3-1 tox – qHTS assay for MDR1-selective chemotherapeutics: Primary screen using the parental adenocarcinoma cell KB-3-1; KB-3-1 viability, CellTiter-Glo ATP luminescence, 72 h; Potency, µM (series often up to 46.1 µM), most hits filed as cytotoxic; 400,000 compounds, 1.4% hits; AID 1347075, 2019; further: potency means the concentration at half of the fitted maximal effect; on the % scale 0 is the no-effect control and ±100 the full control effect; nearly all actives have a fitted effect of over 60% in size
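Cytotoxicity in the drug-sensitive parental line KB-3-1 was scored as loss of CellTiter-Glo luminescence following 72 h incubation with compound. Values come from curve fitting of normalized concentration-response data.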
* = called active by the depositor; i = inactive; ? = inconclusive; nt = no result shown. Unless noted, the call rests on the fitted dose curve; in most records, active means well fitted curve in the direction sought with a large enough effect; inconclusive means small, poorly fitted or top-dose-only effect, or another doubt; inactive means no such curve, though single readings can be large; an effect the other way counts as inactive or inconclusive.

SMILES	DRD3 agonist	MCF10A rerep	SW480 rereplic	KB-V1 MDR tox	D3 antag	KB-3-1 tox
CN1CCc2c(sc3c2C(=O)NC(c2ccc(-c4ccc(Cl)cc4)o2)N3)C1 (centres undefined)	-25	23µM*	?	i	-81*	i
CCN1CCN(c2nc(-c3ccccc3)c3ccccc3n2)CC1	-24	15µM*	21µM*	i	-82*	i
CCOC(=O)C1CCN(C(=O)c2cc3c(C)cc(C)cc3[nH]2)CC1	-11	-9%	14%	?	-14	i
CCOc1ccccc1C(=O)OCC(=O)Nc1cccc(S(=O)(=O)NC2=NCCCCC2)c1	-2	2%	-9%	i	12	i
CCc1ccc2oc(C(=O)N(Cc3ccc(N(C)C)cc3)Cc3ccco3)c(C)c2c1	-2	nt	nt	nt	nt	nt
CCOC(=O)/C=C/c1ccc2c(c1)S(=O)(=O)N(C1CCCC1)[C@H]2CC(=O)OCC	nt	nt	nt	?	nt	i
Cc1cccc(CN2CCCC(C(=O)N3CCc4ccccc4C3)C2)c1 (centres undefined)	1	1%	-1%	i	45	i
COc1ccc(S(=O)(=O)Cc2ccccc2)cc1N	-3	?	6.5µM*	?	-9	?
COc1ccc(-n2nnnc2/C=C/Nc2cc(C(F)(F)F)ccc2OC)cc1	-4	13%	3%	i	45	i
Cc1ccc(/C=C/C(=O)N2CCN(Cc3ccccc3)CC2)o1	-7	5%	0%	13µM*	0	i
Cc1oc2ccc(NS(=O)(=O)c3ccc(F)cc3)cc2c1C(=O)O	-12	-8%	-13%	i	-15	i
CCCCC(=O)Oc1ccc2oc(-c3ccc(OC)cc3)cc(=O)c2c1	14	nt	nt	6.5µM*	nt	i
COc1ccc(CNC(=O)C2CCN(S(=O)(=O)Cc3ccccc3)CC2)cc1	-6	nt	nt	i	nt	i
N#C/C(=C\Nc1ccc2cn[nH]c2c1)c1nc(-c2ccccc2)cs1	5	16µM*	3%	i	10	i
Cc1ccc(C(=O)Nc2ccc(S(=O)(=O)N3CCOCC3)cc2)cc1	1	-51%	-4%	i	-5	i
COc1ccc(-c2cc(-c3ccccc3)nc(N)n2)c(O)c1	14	14%	3%	21µM*	19	?
COC(=O)c1ccc2c(c1)C(NC(C)=O)CCc1cc(OC)c(OC)c(OC)c1-2 (centres undefined)	-5	0.12µM*	0.092µM*	0.82µM*	-8	0.15µM*
O=C(NC1CCCCC1)c1ccc2c(c1)N(Cc1cccc(Cl)c1)C(=O)c1ccccc1S2(=O)=O	-10	nt	nt	nt	nt	nt
O=C(CSc1nnc(-c2ccccc2)c(-c2ccccc2)n1)NCCc1ccccc1	0	nt	nt	i	nt	i
CC(=O)Nc1cc(N=Cc2ccc(O)cc2O)c(Cl)cc1Cl	5	21µM*	?	i	-1	i
Cc1ccc(NC(=O)Cc2ccc(Cl)c(Cl)c2)cc1S(=O)(=O)N(C)C	5	?	?	2.6µM*	6	23µM*
C=C1[C@@H]2CC[C@@H](C2)C1(C)C	1	nt	nt	nt	nt	nt
Cc1cccnc1C(NC(=O)C1CCN(Cc2ccc(Cl)cc2)CC1)c1ccc(F)cc1 (centres undefined)	-17	nt	nt	i	0	i
CCOc1cc(CN2CCN(C(=O)c3ccco3)CC2)ccc1OC	44*	16%	-1%	i	?	i
O=C(CCN1CCc2ccccc2C1)Nc1ccc(F)cc1	-4	12%	0%	i	-66*	i
SMILES	DRD3 agonist	MCF10A rerep	SW480 rereplic	KB-V1 MDR tox	D3 antag	KB-3-1 tox
CCc1[nH]nc2c1C(c1ccc(Br)s1)C(C#N)=C(N)O2 (centres undefined)	-2	?	?	i	-56*	?
O=C(CN1C(=O)COc2ccc(S(=O)(=O)NC3CCCC3)cc21)NCc1ccccc1Cl	3	nt	nt	i	nt	i
CCOC(=O)c1ccccc1NC(=O)N1CCC(CN2CCCCC2)CC1	-11	nt	nt	i	nt	i
CCCc1nnc(NC(=O)c2nc(S(=O)(=O)Cc3cccc(C)c3)ncc2Cl)s1	-8	?	?	i	-68*	i
CC1Cc2cc(S(=O)(=O)NCc3ccccc3Cl)ccc2N1C(=O)C1CCC1 (centres undefined)	10	nt	nt	?	nt	23µM*
Cc1cc(C)nc(SCCS(=O)(=O)Cc2ccccc2)n1	1	0%	-1%	i	23	i
O=C(Nc1ccccc1O)c1cc2cc(Br)ccc2oc1=O	-1	7%	-5%	i	-25	i
O=C(Nc1cccc(Cl)c1N1CCOCC1)c1ccc([N+](=O)[O-])o1	3	19%	7%	i	15	?
COc1ccc(C)c2sc(N(Cc3cccnc3)C(=O)c3cccs3)nc12	15	nt	nt	i	nt	i
Cn1nnc2c(N3CCN(c4ccccc4F)CC3)ncnc21	-3	nt	nt	i	nt	i
CCn1c(=O)cc(SCC(=O)Nc2ccc(C)c(F)c2)c2ccccc21	1	nt	nt	i	nt	i
O=C(N/C(=C/c1ccc(Cl)cc1)c1nc2ccccc2[nH]1)c1ccco1	-19	?	-2%	12µM*	6	i
CN(C)c1ccc(C=c2c3ccccc3n3c2c2ccccc2[n+]3C)cc1	-8	?	13µM*	?	?	5.2µM*
COc1ccc(CCNC(=O)CC2SC(=NCc3ccccc3OC)NC2=O)cc1 (centres undefined)	5	1%	-14%	i	-12	i
Cn1c(SCC(=O)N2CCN(c3ccccc3)CC2)nnc1-c1cc2ccccc2o1	-6	1%	-1%	i	5	23µM*
Cc1ccccc1NC(=O)CCN1CCc2ccccc2C1	-6	28%	-1%	?	-79*	i
O=C(Nc1cnn(Cc2ccc(Cl)cc2Cl)c1)c1noc2c1CCCC2	2	16%	19%	10µM*	-5	i
COC(=O)c1ccc(Cn2cc(/C=C\[N+](=O)[O-])c3ccccc32)o1	-3	?	?	i	1	?
Cc1ccc2c(CC(=O)N3CCN(c4cccc(Cl)c4)CC3)coc2c1C	1	nt	nt	i	nt	i
